Data reported in PubChem BioAssay AID608 (Sanford-Burnham Center for Chemical Genomics, 2007).
Out of some 3,800 compounds screened, about 50 (1%) were called active. How the calls were made is not given here. The list shows a part of the results. Entries that show only a call come without a potency. Potency and affinity values are given separately.

Each compound was assayed against Peptidyl-prolyl cis-trans isomerase FKBP1A (Homo sapiens) (UniProt P62942) (assay: FKBP12 binders, biophysical, NMR detection (AID 608)). Conditions: NMR binding, purified FKBP12.
Peptidyl-prolyl cis-trans isomerase FKBP1A (Homo sapiens), sequence (P62942 whole entry, looked up): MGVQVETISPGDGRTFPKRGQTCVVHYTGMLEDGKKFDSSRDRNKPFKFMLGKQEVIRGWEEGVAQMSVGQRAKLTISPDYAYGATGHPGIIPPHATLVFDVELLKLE

Structure (SMILES) | outcome
O=C(Nc1ccc(OCC(=O)N2CCOCC2)cc1)c1cccnc1 | inactive
